The experiment can be described thus: NCI Yeast Anticancer Drug Screen. Data for the mgt1 strain (AID 153). To be noted: S. cerevisiae mgt1 mutant growth inhibition, active compounds read high. How it is done:
Growth inhibition of yeast strains with defined genetic alterations is measured as a screen for potential anti-cancer activity. Selected strains with alterations in DNA damage repair or cell cycle control were exposed to compounds and growth inhibition was measured relative to vehicle treated controls. The strain used in this assay is mgt1

Compounds without any hit were thinned out: in the full panel of roughly 79,000, 15% have a hit. The source made the active and inactive calls. No stated cut-off is given here; in the data, active means growth inhibition above about 70%; inactive means the rest. Residues, ends and D or L forms follow the SMILES beside them. *: point of attachment. CH2Cl = ClC*

Consider `N#CC(=C1C=CC(=NO)C=C1)c1ccccc1`, for which the growth inhibition was 1% (inactive) (at 1.2 µM); 24% (inactive) (at 3.7 µM); 99% (active) (at 11.0 µM); 99% (active) (at 33.0 µM); 99% (active) (at 100.0 µM).

Regarding `O=C(/C=N/O)Nc1cc(Cl)c(Cl)cc1Cl`, the growth inhibition (at 1.2 µM) is -8% (inactive); the growth inhibition (at 3.7 µM) was -9% (inactive); the growth inhibition (at 11.0 µM) is 34% (inactive); the growth inhibition (at 33.0 µM) was 60% (inactive); the growth inhibition (at 100.0 µM) was 92% (active).

As to `CC(=O)NC(CC(C)C)C(=O)NC(Cc1ccccc1)C(=O)CCl` (stereo not drawn) (Ac-Leu-Phe-CH2Cl; configuration not given here), the growth inhibition is -5% (inactive) (at 1.2 µM); -5% (inactive) (at 3.7 µM); -6% (inactive) (at 11.0 µM); -2% (inactive) (at 33.0 µM); 83% (active) (at 100.0 µM).

With `CN(N=O)C(=O)N[C@@H](C=O)[C@@H](O)[C@H](O)[C@H](O)CO`, the growth inhibition is -1% (inactive) (at 1.2 µM); -1% (inactive) (at 3.7 µM); -18% (inactive) (at 11.0 µM); 0% (inactive) (at 33.0 µM); -1% (inactive) (at 100.0 µM).

Consider `O=C(O)c1ccccc1.[Ag]`, for which the growth inhibition runs as follows: (at 1.2 µM) 98% (active); (at 3.7 µM) 101% (active); (at 11.0 µM) 99% (active); (at 33.0 µM) 99% (active); (at 100.0 µM) 99% (active).

On to `COc1cc([C@@H]2c3cc4c(cc3[C@@H](OC3OC5COC(C)OC5C(O)C3O)[C@H]3COC(=O)[C@H]23)OCO4)cc(OC)c1O` (stereo not given in full), for which the growth inhibition (at 1.2 µM) is -4% (inactive); the growth inhibition (at 3.7 µM) was -4% (inactive); the growth inhibition (at 11.0 µM) was -2% (inactive); the growth inhibition (at 33.0 µM) was 0% (inactive); the growth inhibition (at 100.0 µM) was 0% (inactive).

In the case of `Nc1nc(F)nc2c1ncn2C1OC(COP(=O)(O)O)C(O)C1O` (stereo not given), the growth inhibition was -3% (inactive) (at 1.2 µM); 0% (inactive) (at 3.7 µM); 2% (inactive) (at 11.0 µM); 5% (inactive) (at 33.0 µM); 12% (inactive) (at 100.0 µM).

In the case of `CC(=O)O[C@H]1C(=O)[C@@]2(C)[C@H]([C@H](OC(=O)c3ccccc3)[C@]3(O)C[C@H](OC(=O)[C@H](O)[C@@H](NC(=O)c4ccccc4)c4ccccc4)C(C)=C1C3(C)C)[C@]1(OC(C)=O)CO[C@@H]1C[C@@H]2O`, the growth inhibition reads like this: (at 1.2 µM) -2% (inactive); (at 3.7 µM) -2% (inactive); (at 11.0 µM) -3% (inactive); (at 33.0 µM) -3% (inactive); (at 100.0 µM) -7% (inactive).

These data come from PubChem BioAssay (NCI).
